Laboratory results: PubChem BioAssay AID1159580 (chemical genetic matrix, 2015)
Screen size: about 5,500 compounds; about 2,000 (36%) were called active. Roughly 18% stayed inconclusive and do not appear here. No stated cut-off is given here; in the data, active means normalized growth mostly below about 0.91 (no sharp cut-off); inconclusive means no clear call, values can overlap the other calls; inactive means mostly above about 0.92. Some of the results follow.

Experiment: chemical genetic growth profiling, strain panel (AID 1159580);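 further: tested at 20 µM; growth read once vehicle control cultures reached saturation at 30 °C; 1 = growth at the plate median or of vehicle wells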
Conditions: S. cerevisiae deletion strains, growth OD
[1] = locus YAR019C, strain CDC15, stronger effect = lower value
[2] = locus YBL105C, strain PKC1, stronger effect = lower value
[3] = locus YBR135W, strain CKS1, stronger effect = lower value
[4] = locus YBR136W, strain MEC1, stronger effect = lower value
[5] = locus YBR160W, strain CDC28, stronger effect = lower value
[6] = locus YDL017W, strain CDC7, stronger effect = lower value
[7] = locus YDL028C, strain MPS1, stronger effect = lower value
[8] = locus YDL101C, strain DUN1, stronger effect = lower value
[9] = locus YDL108W, strain KIN28, stronger effect = lower value
[10] = locus YDL132W, strain cdc53, stronger effect = lower value
[11] = locus YDL214C, strain PRR2, stronger effect = lower value
[12] = locus YDR052C, strain DBF4, stronger effect = lower value
[13] = locus YDR054C, strain cdc34, stronger effect = lower value
[14] = locus YDR226W, strain ADK1, stronger effect = lower value
[15] = locus YDR477W, strain SNF1, stronger effect = lower value
[16] = locus YER123W, strain YCK3, stronger effect = lower value
[17] = locus YER133W, strain GLC7, stronger effect = lower value
[18] = locus YFL009W, strain cdc4, stronger effect = lower value
[19] = locus YFL029C, strain CAK1, stronger effect = lower value
[20] = locus YFR003C, strain YPI1, stronger effect = lower value
[21] = locus YFR019W, strain FAB1, stronger effect = lower value
[22] = locus YFR028C, strain CDC14, stronger effect = lower value
[23] = locus YGR040W, strain KSS1, stronger effect = lower value
[24] = locus YGR052W, strain FMP48, stronger effect = lower value
[25] = locus YGR092W, strain DBF2, stronger effect = lower value
[26] = locus YHR030C, strain SLT2, stronger effect = lower value
[27] = locus YHR079C, strain IRE1, stronger effect = lower value
[28] = locus YHR082C, strain KSP1, stronger effect = lower value
[29] = locus YHR205W, strain SCH9, stronger effect = lower value
[30] = locus YIL147C, strain SLN1, stronger effect = lower value
[31] = locus YJL095W, strain BCK1, stronger effect = lower value
[32] = locus YJL128C, strain PBS2, stronger effect = lower value
[33] = locus YJL157C, strain FAR1, stronger effect = lower value
[34] = locus YJR016C, strain ILV3, stronger effect = lower value
[35] = locus YJR066W, strain TOR1 (second series), stronger effect = lower value
[36] = locus YJR066W, strain TOR1, stronger effect = lower value
[37] = locus YKL048C, strain ELM1, stronger effect = lower value
[38] = locus YKL067W, strain YNK1, stronger effect = lower value
[39] = locus YKL101W, strain HSL1, stronger effect = lower value
[40] = locus YKL193C, strain SDS22, stronger effect = lower value
[41] = locus YKL203C, strain TOR2, stronger effect = lower value
[42] = locus YLR113W, strain HOG1, stronger effect = lower value
[43] = locus YLR133W, strain CKI1, stronger effect = lower value
[44] = locus YLR403W, strain SFP1, stronger effect = lower value
[45] = locus YML070W, strain DAK1, stronger effect = lower value
[46] = locus YMR001C, strain CDC5, stronger effect = lower value
[47] = locus YMR205C, strain PFK2 (second series), stronger effect = lower value
[48] = locus YMR277W, strain FCP1, stronger effect = lower value
[49] = locus YNL006W, strain LST8, stronger effect = lower value
[50] = locus YNL020C, strain ARK1, stronger effect = lower value
[51] = locus YNL161W, strain CBK1, stronger effect = lower value
[52] = locus YNL183C, strain NPR1, stronger effect = lower value
[53] = locus YNL207W, strain RIO2, stronger effect = lower value
[54] = locus YNL222W, strain SSU72, stronger effect = lower value
[55] = locus YNL307C, strain MCK1 (second series), stronger effect = lower value
[56] = locus YOL078W, strain AVO1, stronger effect = lower value
[57] = locus YOL136C, strain PFK27, stronger effect = lower value
[58] = locus YOR061W, strain CKA2, stronger effect = lower value
[59] = locus YOR119C, strain RIO1, stronger effect = lower value
[60] = locus YOR231W, strain MKK1, stronger effect = lower value
[61] = locus YOR329C, strain SCD5, stronger effect = lower value
[62] = locus YPL031C, strain PHO85, stronger effect = lower value
[63] = locus YPL153C, strain RAD53, stronger effect = lower value
[64] = locus YPL204W, strain HRR25, stronger effect = lower value
[65] = locus YPL209C, strain IPL1, stronger effect = lower value
[66] = locus YPL256C, strain CLN2, stronger effect = lower value
[67] = locus YPR025C, strain CCL1, stronger effect = lower value
[68] = locus YPR106W, strain ISR1, stronger effect = lower value
[69] = locus YPR111W, strain DBF20, stronger effect = lower value
[70] = strain NNK1, stronger effect = lower value
[71] = strain TSCII, stronger effect = lower value

Measured: normalized growth

CSc1n[nH]c(-c2cc(C(C)(C)C)oc2C)c1C#N
active: [26] 0.542 | [42] 0.776 | [66] 0.814
inactive: [1] 0.949 | [2] 0.951 | [3] 0.952 | [4] 0.967 | [5] 0.955 | [6] 0.953 | [7] 0.966 | [8] 0.967 | [9] 0.937 | [10] 0.933 | [11] 0.847 | [12] 0.964 | [13] 0.934 | [14] 0.952 | [15] 0.835 | [16] 0.834 | [17] 0.867 | [18] 0.962 | [19] 0.928 | [20] 0.95 | [21] 0.943 | [22] 0.979 | [23] 0.847 | [24] 0.833 | [25] 0.78 | [27] 0.86 | [28] 0.818 | [29] 0.908 | [30] 0.954 | [31] 0.744 | [32] 0.894 | [33] 0.883 | [34] 0.946 | [35] 0.897 | [36] 0.789 | [37] 0.949 | [38] 0.846 | [39] 0.914 | [40] 0.948 | [41] 0.908 | [43] 0.888 | [44] 0.885 | [45] 0.879 | [46] 0.945 | [47] 0.888 | [48] 0.938 | [49] 0.947 | [50] 0.892 | [51] 0.948 | [52] 0.815 | [53] 0.937 | [54] 0.944 | [55] 0.89 | [56] 0.943 | [57] 0.906 | [58] 0.909 | [59] 0.83 | [60] 0.847 | [61] 0.948 | [62] 0.824 | [63] 0.819 | [64] 0.818 | [65] 0.959 | [67] 0.948 | [68] 0.947 | [69] 0.94 | [70] 0.943 | [71] 0.925

CSc1sc(C(=O)Sc2ccccc2)cc1S(=O)(=O)C(C)C
active: [42] 0.688
inactive: [1] 0.994 | [2] 0.997 | [3] 0.995 | [4] 0.991 | [5] 1 | [6] 0.995 | [7] 0.996 | [8] 1 | [9] 0.999 | [10] 0.983 | [11] 0.962 | [12] 0.993 | [13] 0.976 | [14] 1 | [15] 0.966 | [16] 0.902 | [17] 0.958 | [18] 0.979 | [19] 0.983 | [20] 0.994 | [21] 0.987 | [22] 0.992 | [23] 0.956 | [24] 0.927 | [25] 0.95 | [26] 0.997 | [27] 1 | [28] 0.988 | [29] 0.911 | [30] 0.99 | [31] 0.937 | [32] 0.937 | [33] 0.941 | [34] 0.988 | [35] 0.971 | [36] 1 | [37] 0.953 | [38] 0.961 | [39] 0.94 | [40] 0.992 | [41] 1.02 | [43] 0.955 | [44] 0.945 | [45] 0.93 | [46] 0.985 | [47] 0.966 | [48] 0.979 | [49] 0.997 | [50] 0.961 | [51] 0.993 | [52] 0.941 | [53] 0.974 | [54] 0.997 | [55] 0.946 | [56] 0.975 | [57] 0.929 | [58] 0.95 | [59] 1 | [60] 0.921 | [61] 0.994 | [62] 0.972 | [63] 0.988 | [64] 0.948 | [65] 0.994 | [66] 0.969 | [67] 0.996 | [68] 0.997 | [69] 0.979 | [70] 0.977 | [71] 0.98
